dFosB activator: mouse delta FosB homodimer activation; purified delta FosB, TAMRA-CDK5 oligo fluorescence polarization; percent of positive-control signal above neutral wells; AID 493131; hit rate 0.99% among 340,000; activation, % at 25 µM; P13346;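 active = mean activation above about 17%, with every replicate also reaching it, limit read from the data, passing the limit was not always enough; inconclusive = only one of the two conditions met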
Target sequence (P13346 whole entry, looked up): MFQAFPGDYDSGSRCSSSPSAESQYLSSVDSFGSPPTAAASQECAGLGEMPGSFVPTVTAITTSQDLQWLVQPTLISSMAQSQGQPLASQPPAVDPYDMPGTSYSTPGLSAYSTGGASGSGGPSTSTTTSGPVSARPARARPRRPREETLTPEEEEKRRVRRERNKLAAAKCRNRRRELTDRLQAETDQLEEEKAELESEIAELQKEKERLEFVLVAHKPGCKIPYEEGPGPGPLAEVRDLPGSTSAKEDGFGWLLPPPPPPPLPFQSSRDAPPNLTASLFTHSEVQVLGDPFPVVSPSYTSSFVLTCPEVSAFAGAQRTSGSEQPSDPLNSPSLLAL
NALP1 inh: inhibitors of NALP1 inflammasome in yeast. S. cerevisiae NALP1/ASC/caspase-1 growth, X-gal OD620, 72 h. inhibition, % at 10 µM. hit rate 0.61% among 280,000. AID 2071; in the data active = inhibition mostly above about 24%, no sharp cut-off; inactive = mostly below about 32%
NALP3 yeast inh: inhibitors of NALP3 inflammasome in yeast; Yeast reconstituted NLRP3/ASC/caspase-1, beta-gal luminescence, 24 h; inhibition, % at 10 µM; hit rate 0.39% among 330,000;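 active = inhibition of 50% or more; inactive = inhibition below 50%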;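 also: plate controls were induced DMSO wells for no effect and uninduced yeast grown without galactose for full effect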
PolyA inhibitor: yeast polyadenylation inhibition. S. cerevisiae SKY197-pL101 polyadenylation reporter, beta-gal luminescence; efflux-impaired pdr1/pdr3 knockout yeast; score 100 = 6 SD above DMSO. activity score, % at 12 µM. hit rate 0.02% among 300,000;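 active = lowest replicate activity score at least 50, where 100 means six control SD above control mean; inconclusive = lowest score under 50 but half or more replicates reach 50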;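 also: yeast exposed to compound for 9 h at 30 °C; higher score means more reporter readthrough which indicates perturbed polyadenylation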
ZTA DNA inh: counter-screen for EBNA-1 inhibitors: inhibitors of Epstein-Barr virus ZTA. inhibition, % at 11 µM. ZTA-DNA binding, fluorescence polarization. P03206. hit rate 0.15% among 320,000; in the data active = inhibition above about 33%
Target sequence (P03206 whole entry, looked up): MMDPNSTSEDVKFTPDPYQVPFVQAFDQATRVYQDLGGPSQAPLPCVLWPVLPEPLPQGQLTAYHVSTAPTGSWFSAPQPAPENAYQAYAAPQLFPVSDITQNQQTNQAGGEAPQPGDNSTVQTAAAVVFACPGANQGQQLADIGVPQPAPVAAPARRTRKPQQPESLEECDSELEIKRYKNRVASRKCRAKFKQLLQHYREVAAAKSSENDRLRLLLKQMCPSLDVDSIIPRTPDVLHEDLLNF
EBNA-1 inh: blocks EBNA-1 binding to DNA | inhibition, % at 14.8 µM | AID 1950 | hit rate 0.34% among 300,000 | EBNA-1 DNA binding, fluorescence polarization; in the data active = inhibition above about 28%
EBNA-1 inh conf: EBNA-1 (EBV) inhibition, confirmation | inhibition, % at 14.8 µM | Recombinant EBNA-1 DBD, Cy5-DNA fluorescence polarization | shares compounds with EBNA-1 inh | AID 2292 | hit rate 35% among 830;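 active = mean inhibition across replicates above a set limit taken from the earlier primary screen, cut at about 28% in these data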;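 also: plate controls were EBNA-1 protein with DMSO for no effect and wells lacking EBNA-1 for full effect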
ZTA counter trip: counter-screen for EBNA-1 inhibitors: Epstein-Barr virus ZTA inhibitors, triplicate; shares compounds with EBNA-1 inh; 830 tested, under 10 active; inhibition, % at 11.1 µM; Zta-ZRE DNA binding, Cy5 fluorescence polarization;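 active = mean inhibition over triplicates above a set limit taken from the primary EBNA-1 screen, cut at about 37% in these data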;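 also: purified full length Zta protein with Cy5 labeled ZRE DNA probe; 0% = Zta with DMSO and 100% = wells lacking Zta protein; inhibitors lower polarization by freeing the labeled DNA probe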
Numbers without * were called inactive; ? = inconclusive; / = no result shown. Compounds with a hit are over-represented: about 2.2% of the library has one in this group of screens.

SMILES | dFosB activator | NALP1 inh | NALP3 yeast inh | PolyA inhibitor | ZTA DNA inh | EBNA-1 inh | EBNA-1 inh conf | ZTA counter trip
CC(C)OC(=O)c1cccc(NC(=O)CSc2nnc(N)s2)c1 | -5.8 | 0.2 | 4.8 | 15.6 | 8.5 | 2.4 | / | /
Cc1cc(C)c2c(N)c(C(=O)c3ccc(Cl)cc3)sc2n1 | 5.0 | 43.2 | -20.7 | -9.6 | -22.5 | 15.2 | / | /
COc1ccc(OC)c(NC(=O)COC(=O)C2CCCCC2)c1 | -2.4 | / | 4.6 | / | / | / | / | /
Cc1ccccc1-c1nsc(SCC(=O)Nc2ccc3c(c2)OCO3)n1 | -9.8 | 22.6 | -1.3 | -7.7 | 10.4 | 31.3* | 17.9 | 14.3
c1ccc2c(c1)ncn2CCOCCOCCn1cnc2ccccc21 | -4.8 | 4.5 | -4.9 | -0.1 | 3.1 | 7.0 | / | /
COc1ccccc1NC(=S)N(Cc1ccco1)Cc1cc2cc(C)ccc2[nH]c1=O | ? | 8.2 | 15.2 | 12.7 | -21.9 | 41.8* | -1.7 | -13.4
Cc1cccc(NC(=O)CNC(=O)COc2ccc(C(=O)c3ccc(F)cc3)cc2)c1C | 2.8 | 9.5 | 4.6 | 9.3 | -17.6 | 41.5* | 5.8 | -2.3
CCOc1ccc(S(=O)(=O)N2CCOCC2)cc1NC(=O)CSCc1ccc(C)cc1 | -4.4 | / | -4.9 | / | -11.3 | / | / | /
CC1Cc2ccccc2N1C(=O)C(C)n1cc(C(F)(F)F)cc(Cl)c1=O (centres undefined) | -0.4 | / | 11.7 | / | -1.7 | / | / | /
O=c1c(C(c2ccccc2)c2c(O)sc3ccccc3c2=O)c(O)sc2ccccc12 | -0.1 | 14.8 | 33.2 | -4.1 | 23.2 | 59.6* | 37.9* | 39.3*
Cc1ccc(C(=O)COC(=O)CNC(=O)CN2C(=O)c3ccccc3C2=O)cc1 | 2.6 | 18.6 | 6.1 | -14.3 | 3.8 | 33.3* | 27.8* | -3.9
Cc1ccc(-n2cccc2/C=C2/C(=N)N3C(=NC2=O)SN=C3S(C)(=O)=O)cc1Cl | -56.2 | 11.8 | / | / | 14.9 | 32.4* | 14.6 | 6.2
COc1ccc(/C=N/n2cnc3c([nH]c4ccccc43)c2=O)cc1CO | 2.7 | / | 0.3 | -11.2 | 18.1 | 28.9* | 24.3 | 5.4
COC(=O)c1sc2ncccc2c1OCc1cccc(Cl)c1 | -18.5 | 7.0 | 3.5 | -22.4 | -21.6 | -2.5 | / | /
CC(=O)C[C@H](O)CC(=O)[C@H]1OC(=O)CCCCCCc2ccccc21 | -0.2 | / | -0.7 | / | / | / | / | /
C=CCn1c(=NC(=O)C2COc3ccccc3O2)sc2cc(S(N)(=O)=O)ccc21 (centres undefined) | -1.6 | 38.7 | 2.8 | -7.0 | 7.8 | 31.5* | 10.8 | -9.6
COc1ccc(-c2nnc(SCc3ccc(C(=O)O)cc3)n2C)cc1OC | -3.7 | 27.8 | 7.4 | 2.9 | -3.3 | -1.1 | / | /
CCOC(=O)c1cnc(SCc2cccc3ccccc23)nc1N | 1.5 | 12.0 | 5.0 | -12.2 | 0.4 | 105.3* | 6.5 | 14.2
O=C(Nc1ccc(Oc2ccccc2)cc1)C1CCN(c2ncccn2)CC1 | -5.8 | 17.4 | 0.0 | 1.5 | 11.2 | 39.3* | -0.6 | 4.6
O=C(CSc1ncccc1-c1nc2ccccc2[nH]1)N1CCc2ccccc21 | 6.1 | -37.0 | 8.4 | 8.1 | -7.2 | 32.3* | 9.2 | 4.4
O=C(C1CCN(S(=O)(=O)c2ccc(Br)s2)CC1)N1CCCCC1 | -8.5 | 14.5 | 16.6 | 5.8 | 12.5 | 7.2 | / | /
CCCC(=O)N(Cc1cc(=O)[nH]c2ccccc12)c1ccccc1OC | -23.1 | 12.5 | -3.1 | 0.9 | -4.8 | 28.1* | -1.6 | 2.7
Cc1sc2ncnc(SCC(=O)NNC(=O)COc3cccc4ccccc34)c2c1C | 8.6 | 14.9 | 6.1 | -10.2 | 16.7 | 119.0* | 97.9* | -11.5
CN1C(=O)N(C)C2(c3ccccc3)Nn3c(s/c(=C/c4ccco4)c3=O)=NC12c1ccccc1 (centres undefined) | -4.6 | 4.8 | 14.9 | 3.4 | -2.9 | 44.7* | 77.1* | 9.5
COc1ccc(Nc2nc(NCCCN3CCOCC3)nc(N)c2[N+](=O)[O-])cc1 | 9.1 | 14.2 | 8.4 | -0.1 | 8.9 | -0.1 | / | /
SMILES | dFosB activator | NALP1 inh | NALP3 yeast inh | PolyA inhibitor | ZTA DNA inh | EBNA-1 inh | EBNA-1 inh conf | ZTA counter trip
Cc1sc2nc(SCC(=O)NCc3ccco3)n(CCc3ccccc3)c(=O)c2c1C | 2.1 | -6.1 | -2.4 | 6.5 | 3.7 | 30.2* | 3.4 | -0.3
O=C(Nc1cccc(NC(=O)c2cccs2)c1)c1ccc(Br)cc1 | -3.3 | 11.1 | 16.2 | 25.3 | 12.5 | 69.8* | 75.3* | 8.5
Cc1cccc(CN2CCC(Oc3ccc(C(=O)N4CCCC4)cc3)CC2)n1 | -4.6 | -1.3 | 3.6 | 7.9 | -3.7 | -8.2 | / | /
Cc1ccc(C(=O)N2CCCC(Nc3ccc(F)cc3)C2)cc1C (centres undefined) | -6.0 | 11.7 | 1.4 | 0.5 | 0.7 | -0.6 | / | /
CN(C)c1ccc(NC(=O)Cn2c(=O)n(Cc3ccccc3)c(=O)c3ccccc32)cc1 | 14.5 | 11.0 | 7.4 | 8.3 | 9.7 | 43.3* | 34.9* | 1.6
NC(=O)C(=O)N/N=C/c1c2ccccc2cc2ccccc12 | -1.3 | 0.5 | 0.7 | 5.6 | 0.1 | -8.3 | / | /
CCOC(=O)CNC(=O)N(CCOC)CC1CCCN(C2Cc3ccccc3C2)C1 (centres undefined) | -5.1 | -26.8 | 16.3 | 3.6 | 14.6 | 0.0 | / | /
Cc1nc2sc3c(c2c2nnc(SCC(=O)NCc4ccco4)n12)CCCC3 | -16.6 | 14.7 | 28.3 | 19.9 | 0.0 | 4.7 | / | /
Cc1ccc(NC(=O)CN2C(=O)S/C(=C\c3cccn3C)C2=O)cc1 | -0.5 | 2.6 | 19.3 | -0.4 | 9.2 | 12.5 | / | /
O=C1N=C(N2CCCCC2)S/C1=C\c1cn[nH]c1-c1ccccc1 | -6.0 | 36.3 | -1.9 | -1.5 | 13.7 | 90.8* | 14.8 | 0.1
Cc1ccc2[nH]c3c(=O)n(Cc4ccco4)cnc3c2c1 | 3.9 | -10.2 | -9.8 | -6.6 | 14.6 | 50.8* | 54.7* | 3.6
CCOc1cc(C(=O)OCC(=O)c2c(N)n(C)c(=O)n(C)c2=O)cc(OCC)c1OCC | -7.8 | 13.4 | 1.1 | 11.8 | -1.0 | 76.0* | 61.0* | 1.2
CN(CC(=O)OCC(=O)NCC(F)(F)F)S(=O)(=O)c1ccc(Cl)cc1 | -7.3 | -4.2 | -4.7 | 8.4 | 3.1 | 3.8 | / | /
O=C(N/N=C/c1cccc([N+](=O)[O-])c1)c1cc(-c2ccc3c(c2)OCO3)n[nH]1 | -6.3 | / | 9.1 | 14.9 | -1.8 | 62.0* | 23.5 | 12.0
CC(=O)NCCc1nc2cc(NC(=O)COc3ccc(C)cc3)ccc2n1C | -5.2 | 9.9 | 3.0 | -1.6 | 9.2 | 13.8 | / | /
Cc1cccc(-n2c(O)c(C=NCc3ccccn3)c3ccccc3c2=O)c1 | 0.3 | 20.5 | -0.2 | 14.0 | 17.2 | 9.1 | / | /
C=CCn1c(SCC(=O)Nc2nnc(CC)s2)nnc1-c1ccncc1 | -2.1 | -14.1 | 17.3 | 22.2 | -4.2 | 4.2 | / | /
